Test results as given in PubChem BioAssay (NCATS).
Records with an inconclusive call do not appear. Unmarked numbers belong to inactive results. Activity calls are given as the source filed them. The call rests on the fitted dose curve.

biological target: Peroxisome proliferator-activated receptor delta (Homo sapiens) (UniProt Q03181); assay: qHTS assay for small molecule agonists of peroxisome proliferator-activated receptor delta signaling (AID 588534); settings: HEK293T PPARdelta-UAS-bla, beta-lactamase ratio, 18 h; series mostly up to 76.7 µM; activation: at the top concentration;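 further: 0% = DMSO basal wells and 100% = positive control agonist at 10 µM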
Sequence (Q03181 whole entry, looked up): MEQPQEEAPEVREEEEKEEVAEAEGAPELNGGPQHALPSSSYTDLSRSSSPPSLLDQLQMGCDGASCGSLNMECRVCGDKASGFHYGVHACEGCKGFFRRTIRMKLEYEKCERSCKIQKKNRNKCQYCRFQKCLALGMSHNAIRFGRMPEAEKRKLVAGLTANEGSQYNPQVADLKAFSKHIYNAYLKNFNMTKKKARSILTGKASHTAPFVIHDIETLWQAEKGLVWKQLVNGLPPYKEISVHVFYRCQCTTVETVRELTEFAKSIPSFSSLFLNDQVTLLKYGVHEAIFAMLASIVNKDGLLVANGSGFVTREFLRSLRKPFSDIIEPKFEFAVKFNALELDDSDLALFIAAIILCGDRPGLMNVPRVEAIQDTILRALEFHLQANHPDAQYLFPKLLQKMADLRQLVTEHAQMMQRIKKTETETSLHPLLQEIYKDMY
Outline: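 Titration series tested in agonist mode on beta-lactamase reporter cells; 18 hrs at 37 C after a 5 hr pre-incubation. Readout: CCF4 fluorescence, 2 hrs RT. Hill equation gives EC50 and maximal response.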

| Compound | activation [%] | outcome |
| --- | --- | --- |
| CN=C(NC#N)NCCSCc1nc[nH]c1C | 0.679 | – |
| COc1ccc2[nH]cc(CCNC(C)=O)c2c1 | – | inactive |
| CC(C)c1cccc(C(C)C)c1O | 7.79 | – |
| Cn1c(=O)c2[nH]cnc2n(C)c1=O | 5.3 | – |
| NC(=O)N1c2ccccc2C=Cc2ccccc21 | – | inactive |
| CC(=O)N1CCN(c2ccc(OC[C@H]3CO[C@](Cn4ccnc4)(c4ccc(Cl)cc4Cl)O3)cc2)CC1 | -14.1 | – |
| O=c1[nH]c(=O)n([C@H]2C[C@H](O)[C@@H](CO)O2)cc1Br | -8.9 | – |
| CC(=O)c1ccc(S(=O)(=O)NC(=O)NC2CCCCC2)cc1 | – | inactive |
| O=C(O)CCCc1ccc(N(CCCl)CCCl)cc1 | -9.35 | – |
| O=c1[nH]cnc2[nH]ncc12 | 12.3 | – |

biological target: Vitamin D3 receptor (Homo sapiens) (UniProt P11473); assay: qHTS assay for small molecule antagonists of vitamin D receptor signaling (AID 588541); settings: HEK293T VDR-UAS-bla, beta-lactamase ratio, antagonist mode; series mostly up to 76.7 µM; activity change, negative = inhibition: at the top concentration; further: potency means the concentration at half of the fitted maximal effect;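 on activity change, negative = inhibition: receptor activated by calcitriol during compound treatment; on the % scale 0 is the no-effect control and ±100 the full control effect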
Sequence (P11473 whole entry, looked up): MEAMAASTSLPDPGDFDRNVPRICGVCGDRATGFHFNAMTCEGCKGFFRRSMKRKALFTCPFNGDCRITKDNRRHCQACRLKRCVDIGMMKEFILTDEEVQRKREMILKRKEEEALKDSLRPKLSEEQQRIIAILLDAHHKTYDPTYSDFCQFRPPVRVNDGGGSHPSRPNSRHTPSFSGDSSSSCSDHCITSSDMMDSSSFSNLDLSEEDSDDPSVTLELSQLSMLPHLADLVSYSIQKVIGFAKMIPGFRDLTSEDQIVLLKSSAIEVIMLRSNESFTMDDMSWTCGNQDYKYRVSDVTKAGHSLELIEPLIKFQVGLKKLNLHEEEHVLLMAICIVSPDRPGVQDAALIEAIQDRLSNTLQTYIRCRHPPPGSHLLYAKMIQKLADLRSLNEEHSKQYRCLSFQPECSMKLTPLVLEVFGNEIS
Outline: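 VDR-UAS-bla HEK293T cells in 2% charcoal-stripped FBS were stimulated with 1-alpha,25-dihydroxyvitamin D3 (3 nM final) plus compound for 16 h at 37 C. The beta-lactamase CCF4 readout was normalized to 50 nM agonist and DMSO, and Hill fits gave IC50.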

| Compound | activity change, negative = inhibition [%] | Potency |
| --- | --- | --- |
| CC(C)c1cccc(C(C)C)c1O | -1.51 | – |
| CC(=O)N1CCN(c2ccc(OC[C@H]3CO[C@](Cn4ccnc4)(c4ccc(Cl)cc4Cl)O3)cc2)CC1 | – | 44.7 µM (active) |
| O=C(O)CCCc1ccc(N(CCCl)CCCl)cc1 | – | inactive |
